According to PubChem BioAssay AID651711 (Broad Institute, 2012):
Screen size: about 350,000 compounds; about 180 (0.051%) were called active. The sample holds actives, similar compounds and a random draw of the others, so the mix is not that of the screen.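 Rule for the calls: active = mean replicate inhibition above about 25%, with every replicate also reaching it (limit read from the data, passing the limit was not always enough); inconclusive = only one of those two criteria met; inactive = neither criterion met.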

Molecular target: Protein disulfide-isomerase A6 (Homo sapiens) (UniProt Q15084)
Sequence (Q15084 whole entry, looked up): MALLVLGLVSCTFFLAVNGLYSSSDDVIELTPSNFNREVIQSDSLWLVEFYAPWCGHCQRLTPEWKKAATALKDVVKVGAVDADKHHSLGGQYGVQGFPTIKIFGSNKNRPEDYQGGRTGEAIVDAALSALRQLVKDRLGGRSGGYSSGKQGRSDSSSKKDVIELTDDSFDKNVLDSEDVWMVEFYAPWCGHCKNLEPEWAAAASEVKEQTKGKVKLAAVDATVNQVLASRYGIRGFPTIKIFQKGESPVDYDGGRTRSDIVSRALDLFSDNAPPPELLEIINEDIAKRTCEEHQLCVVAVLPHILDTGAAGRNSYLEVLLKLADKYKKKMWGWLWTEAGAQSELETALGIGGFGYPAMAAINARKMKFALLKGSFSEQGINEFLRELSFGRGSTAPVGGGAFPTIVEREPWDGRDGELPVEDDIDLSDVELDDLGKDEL
Experiment: inhibitors of ERp5-driven insulin aggregation, primary screen, biochemical, turbidity, absorbance 650 nm, single point (AID 651711)
Conditions: 90 min, at 9.99 µM, stronger effect = higher value

inhibition, inactive:
CC(C)C#Cc1cnc2c(c1)C(=O)N([C@H](C)CO)C[C@@H](C)[C@H](CN(C)Cc1ccccc1)O2 -2.64%
C[C@@H]1CN([C@@H](C)CO)C(=O)c2cc(NC(=O)Nc3ccccc3)ccc2O[C@H]1CN(C)C(=O)Nc1ccc(F)cc1 4.96%
CCNC(=O)[C@H]1[C@H](CO)[C@H]2Cn3c(ccc(/C=C/c4ccccc4)c3=O)[C@@H]1N2C(=O)C1CCC1 -5.59%
O=C(Nc1ccccc1)N1CC(=O)N2[C@@H](CO)[C@H](c3ccc(C#CC4CCCC4)cc3)[C@@H]2C1 1.6%
O=C(N[C@@H]1CC[C@@H](CC(=O)N2CCc3ccccc3C2)O[C@H]1CO)C1CCC1 -0.402%
C/C=C/c1ccc2c(c1)O[C@H](CN(C)C(=O)Cc1ccccn1)[C@H](C)CN([C@H](C)CO)S2(=O)=O -3.16%
CO[C@@H]1CN(C)C(=O)c2cc(NC(=O)c3ccccc3F)ccc2OC[C@H](C)N(C(C)=O)C[C@@H]1C 3.35%
COCCNC(=O)C[C@@H]1CC[C@H]2[C@H](COc3ccc(NS(=O)(=O)c4ccc(Cl)cc4)cc3C(=O)N2C)O1 6.32%
COc1ccc(S(=O)(=O)Nc2ccc3c(c2)C(=O)N([C@@H](C)CO)C[C@H](C)[C@H](CN(C)Cc2ccc(C(=O)O)cc2)O3)cc1 4.86%
O=C(NCC1CC1)[C@@H]1[C@@H](CO)[C@@H]2Cn3c(ccc(-c4ccncc4)c3=O)[C@@H]2N1Cc1cocn1 6.61%
CN(C)CC(=O)Nc1ccc2c(c1)[C@H]1C[C@H](CC(=O)NCc3ccccn3)O[C@@H](CO)[C@H]1O2 -3.52%
CC(C)NC(=O)N1CC2(C1)[C@H](c1ccccc1)[C@H](CO)N2C(=O)C1CCOCC1 0.292%
C[C@@H](NC(=O)C[C@@H]1C=C[C@@H](NC(=O)CN2CCOCC2)[C@H](CO)O1)c1ccccc1 10.6%
CC(C)NC(=O)N1[C@H](C#N)[C@H](c2ccc(C#CC3CCCCC3)cc2)[C@H]1CO -0.752%
COc1cccc(-c2cnc3c(c2)C(=O)N([C@@H](C)CO)C[C@H](C)[C@H](CN(C)C(C)=O)O3)c1 1.61%
N#C[C@@H]1[C@H](c2ccccc2-c2ccccc2F)[C@@H](CO)N1C(=O)c1ccccn1 -2.07%
C[C@H]1CN([C@@H](C)CO)C(=O)c2cccc(NC(=O)Nc3ccc(F)cc3)c2O[C@@H]1CN(C)C(=O)Nc1ccc2c(c1)OCO2 4.97%
COCC(=O)N1C[C@@H]2[C@H](c3ccccc31)[C@@H](CO)N2C(=O)C1CC1 -1.61%
COc1ccc(CN(C)C[C@@H]2Oc3c(NC(=O)C4CC4)cccc3C(=O)N([C@@H](C)CO)C[C@H]2C)cc1 1.33%
O=C(N[C@@H]1C=C[C@@H](CC(=O)N2CCOCC2)O[C@H]1CO)c1ccccn1 2.34%
C[C@@H]1CN([C@@H](C)CO)C(=O)Cc2cc(NS(=O)(=O)c3cccs3)ccc2O[C@H]1CN(C)S(=O)(=O)c1ccc(F)cc1 18.7%
